Assay results: PubChem BioAssay (NCI)
Compounds without any hit were thinned out: in the full panel of roughly 79,000, 15% have a hit. The source made the active and inactive calls. No stated cut-off is given here; in the data, active means growth inhibition above about 70%; inactive means the rest.

Experiment: NCI Yeast Anticancer Drug Screen. Data for the mlh1 rad18 strain (AID 175)
Conditions: S. cerevisiae mlh1 rad18 strain growth inhibition; at 50.0 µM; hits give high values
Method: Growth inhibition of yeast strains with defined genetic alterations is measured as a screen for potential anti-cancer activity. Selected strains with alterations in DNA damage repair or cell cycle control were exposed to compounds and growth inhibition was measured relative to vehicle treated controls. The strain used in this assay is mlh1 rad18

SMILES | growth inhibition
O=C(CNc1ccc2c(=S)c3ccccc3[nH]c2c1)Nc1ccccc1-c1ccccc1NC(=O)CNc1ccc2c(=S)c3ccccc3[nH]c2c1 | 85.9% (active)
CCc1ccccc1OCc1ccccc1 | 1.75% (inactive)
COC(=O)c1nc(N)[nH]c(=O)c1-c1ccc(Cl)cc1 | -47.8% (inactive)
CN(C)Cc1c(-c2ccccc2)c(-c2ccccc2)c2ccccn12 | 9.6% (inactive)
Cn1c([N+](=O)[O-])cnc1COc1ccc(OCc2ncc([N+](=O)[O-])n2C)cc1 | -2.7% (inactive)
Brc1ccccc1C(Nc1nncs1)Nc1nncs1 | 8.35% (inactive)
NC(=O)N/N=C/c1ccc2c(c1)OCO2 | 13.8% (inactive)
COc1ccc(N2C(=O)C(=O)N(C)C2=O)c2ccccc12 | -7.95% (inactive)
CCC(Nc1nncs1)Nc1nncs1 | -3% (inactive)
c1ccc2c(CN3CCCCC3)cccc2c1 | -13.9% (inactive)
COc1cc(C2=C3C(=O)OCC3Cc3ccccc32)ccc1OCc1ccccc1 (stereo not given) | 29.6% (inactive)
O=C(CCCn1cnc([N+](=O)[O-])n1)NCCCn1ccnc1[N+](=O)[O-] | -7.8% (inactive)
C[N+]1(C)CCCC(O)(C(=O)c2ccccc2)C1 (stereo not given) | 17.1% (inactive)
NC(=O)C(=O)N/N=C(\CC1(O)C(=O)Nc2ccccc21)c1ccc2ccccc2c1 (stereo not given) | 12.1% (inactive)
CC(=O)OCc1ccc(C)cc1 | 0.3% (inactive)
CCCC1(C)OCC(C)(C)CO1 | 1.9% (inactive)
CC[C@@]1(C)CCC2c3ccc(O)cc3CC[C@H]2C1C (stereo not given in full) | -6.6% (inactive)
Cc1cc(=O)[nH]c(NNC(C#N)c2ccc([N+](=O)[O-])cc2)n1 (stereo not given) | -50.9% (inactive)
Clc1ccc2nsnc2c1 | 35% (inactive)
c1ccc2c(OCCSCCCCCCCCCCSCCOc3cccc4ccccc34)cccc2c1 | -9.25% (inactive)

SMILES | growth inhibition
CCC(=O)NC(Nc1cccc(F)c1C)(C(F)(F)F)C(F)(F)F | -5.5% (inactive)
C1=C\CCCC/C=C/CC/1 | 10.7% (inactive)
CC(=O)CC(=O)CC(C)C.CC(=O)CC(=O)CC(C)C.[Cu] | 37.7% (inactive)
N#CC(=C1CCN(Cc2ccccc2)CC1)c1ccccc1 | 35.2% (inactive)
CC(C)(C)C1COC(c2ccccc2)(c2ccccc2)C1 (stereo not given) | -15.3% (inactive)
Cc1cn(C2CCN(CC3COC(C)(C)O3)O2)c(=O)[nH]c1=O (stereo not given) | -19.6% (inactive)
C/C(=C/C=C(c1ccccc1)c1ccccc1)C1CCC2C3CCC4CC5CCC4(C)C3(O5)C(=O)CC12C (stereo not given) | 92.8% (active)
Cc1ccc2nc(NS(=O)(=O)c3cc(C)c(Cl)cc3S)[nH]c2c1 | 39.9% (inactive)
C/C(CC(O)(C(F)(F)F)C(F)(F)F)=N\O | -5.65% (inactive)
CCCCCCCCCCCC[N+]1(C)CCS(=O)CC1 (stereo not given) | 85.3% (active)
N#CC(C#N)=C1C=CC=CC=C1 | -4.4% (inactive)
Cc1cccc(C(=O)N(C)C(c2ccco2)P(=O)(c2ccccc2)c2ccccc2)c1 (stereo not given) | 2.9% (inactive)
CC1OCOC1C1OCOCC1OC(=O)c1ccccc1 (stereo not given) | -5% (inactive)
Cc1nc(Nc2ccccc2)sc1C(=O)CC(=O)C(=O)NC12CC3CC(CC(C3)C1)C2 | -0.7% (inactive)
O=C(O)CN1CCCCC1 | -6.65% (inactive)
COC(=O)/C(C)=C1\C=C(C)CC(C)(C)C1 | -2.3% (inactive)
COc1ccc(C(O)c2cc(C(F)(F)F)cc(C(F)(F)F)c2)cc1OC (stereo not given) | 14.3% (inactive)
N#C/C(=C\c1c(Cl)cccc1Cl)c1nc(-c2ccc(Cl)cc2)cs1 | -32.9% (inactive)
COc1cc(C2c3cc4c(c(OC(=O)c5ccccn5)c3CC3COC(=O)C32)OCO4)cc(OC)c1OC (stereo not given) | 34% (inactive)
CCOC(=O)C1=CC(C)(C(=O)OCC)Nc2c(nc(SC)[nH]c2=O)N1 (stereo not given) | 2.5% (inactive)
